Measured values from PubChem BioAssay (NCI).
About 83,000 compounds went through this panel and 20% of them were active in at least one assay; those are over-represented in the sample as a whole.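 Testing used 96-well plates and a 48-hour single-concentration exposure. Example: -40 means 40% of the starting cells died.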 Values without a mark were called inactive. Calls of active or inactive are those of the source. Rule for the calls: active = growth percent below 10; inactive = the rest.

Tests used:
Experiment in all cases: NCI-60 one-dose screen, 48 h (100 = growth as untreated, 0 = no growth, -100 = all killed)
Details in all cases: 10 µM
HCT-15 colon = tested on: HCT-15 colon
HT29 colon = tested on: HT29 colon
SNB-75 CNS = tested on: SNB-75 CNS
SNB-19 CNS = tested on: SNB-19 CNS
U251 CNS = tested on: U251 CNS
PC-3 prostate = tested on: PC-3 prostate
SK-MEL-5 melanoma = tested on: SK-MEL-5 melanoma
UACC-62 melanoma = tested on: UACC-62 melanoma
LOX IMVI melanoma = tested on: LOX IMVI melanoma
SK-MEL-28 melanoma = tested on: SK-MEL-28 melanoma
SK-MEL-2 melanoma = tested on: SK-MEL-2 melanoma
EKVX NSCLC = tested on: EKVX NSCLC
SN12C renal = tested on: SN12C renal
TK-10 renal = tested on: TK-10 renal
ACHN renal = tested on: ACHN renal
CAKI-1 renal = tested on: CAKI-1 renal
A498 renal = tested on: A498 renal
CCRF-CEM leukemia = tested on: CCRF-CEM leukemia
MOLT-4 leukemia = tested on: MOLT-4 leukemia
UO-31 renal = tested on: UO-31 renal

Compound | growth (HCT-15 colon) | growth (HT29 colon) | growth (SNB-75 CNS) | growth (SNB-19 CNS) | growth (U251 CNS) | growth (PC-3 prostate) | growth (SK-MEL-5 melanoma) | growth (UACC-62 melanoma) | growth (LOX IMVI melanoma) | growth (SK-MEL-28 melanoma) | growth (SK-MEL-2 melanoma) | growth (EKVX NSCLC) | growth (SN12C renal) | growth (TK-10 renal) | growth (ACHN renal) | growth (CAKI-1 renal) | growth (A498 renal) [%] | growth (CCRF-CEM leukemia) | growth (MOLT-4 leukemia) | growth (UO-31 renal)
Cc1cccc2cc(-c3cc(-c4ccccc4)nc(=S)[nH]3)c(Cl)nc12 | 53.2% | 86.5% | 103% | 82.2% | 99.1% | 72.5% | 23.6% | 37.5% | 66.9% | 59.8% | 27.8% | 76.5% | 89.2% | 136% | 78.1% | 76.2% | 99 | 66.2% | 43.6% | –
C/C(=N\N=C\c1ccc(Cl)c([N+](=O)[O-])c1)c1ccc2c(c1)Nc1ccccc1S2 | 50.8% | 35.5% | 109% | 31.2% | -35% (active) | 13.5% | 38.8% | 38.8% | 37.2% | 60.9% | 69.4% | 48% | – | 77% | 45.6% | 60.3% | 91.8 | 56.4% | 40.3% | 76.9%
CN1CCN(c2ccc(Nc3nc(NCCCNC(=O)c4ccc(F)cc4)c4sccc4n3)cc2)CC1 | 2.85% (active) | 11.2% | 108% | 86% | 19.7% | 50.9% | 60.8% | 63.7% | 13.4% | -45.3% (active) | 106% | 87.8% | – | 119% | 36.7% | 69.8% | 129 | 18.8% | – | 71.6%
CCNCCCn1c2c(c3cc(OC)c(OC)cc3c1=O)C(=O)c1cc3c(nc1-2)OCO3 | -83% (active) | 26.1% | 56.5% | 24.9% | 21.7% | 43.7% | 22.5% | -15.3% (active) | -97.9% (active) | 71% | 125% | 76.6% | – | 98.3% | 2.02% (active) | 7.87% (active) | 87.1 | 0.158% (active) | -14.2% (active) | -97.8% (active)
CCOC(=O)C1=C(N)N(c2ccccc2)C2=C(C(=O)CC(C)(C)C2)C1c1ccccc1OC (stereo not given) | 96.3% | 103% | 94% | 92.2% | 111% | 89.2% | 97.2% | 80.4% | 101% | 110% | 109% | 91.9% | – | 106% | 103% | 97.2% | 98.7 | 100% | 105% | 74.4%
N#Cc1c(NC(=O)c2ccc(C(F)(F)F)c(Cl)c2)sc2c1CCC(=O)C2 | -62.3% (active) | -25.8% (active) | -37.7% (active) | -55.3% (active) | -84.7% (active) | -10.2% (active) | -98.8% (active) | -78.9% (active) | -52.6% (active) | -83.4% (active) | -9.04% (active) | -79.9% (active) | – | 16% | -96.5% (active) | -72% (active) | 74.1 | 5.53% (active) | -6.19% (active) | -98.8% (active)
COC(=O)c1c(C(=O)OC)c2n(c1C)[C@@H]([C@@H](C)[C@H]1CC[C@H]3[C@@H]4CCC5=CC(=O)CC[C@]5(C)[C@H]4CC[C@]13C)SC2 | 22.2% | 32.9% | 51.1% | 54.2% | 38.9% | 8.05% (active) | -87% (active) | 40.6% | 28.4% | 43.1% | 40.2% | 26.2% | – | 57.9% | 46% | -3.55% (active) | 71.8 | 10.2% | 2.64% (active) | 30.1%
O=C1Nc2cc(Cl)ccc2/C1=C/c1ccc(OCc2ccc(Br)cc2F)cc1 | -31.8% (active) | 5.82% (active) | -12.2% (active) | -45.4% (active) | -94.6% (active) | -42.3% (active) | -66.7% (active) | -75.2% (active) | -94.5% (active) | -60.7% (active) | -47.2% (active) | -13.7% (active) | -48.2% (active) | -54.8% (active) | -79.9% (active) | -59% (active) | – | 5.01% (active) | 10.3% | –
